Experiment [1] in a line: anti-His antibody binders, primary screen, artefact control for SMM control protein annotation, biochemical, small-molecule microarray, 635 nm fluorescence (AID 1128).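 Further: score merges feature fluorescence with signal-to-noise for each printed compound spot.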 The note with it: anti-His Alexa647 antibody binding, higher = more signal.
The test system of experiment [2] is Human papillomavirus type 1a E7 protein (residues 1-88). The experiment is described as follows: HPV1a E7 small-molecule binders, primary screen, biochemical, small-molecule microarray, residues 1-88, 635 nm (AID 1129). The conditions noted are these: small-molecule microarray binding, fluorescence 635 nm; higher = more signal.
Experiment [3] addresses Focal adhesion kinase 1 (Homo sapiens) (UniProt Q05397). The experiment is described as follows: small-molecule microarray binders of FAK, primary screen, biochemical, 635/667 nm fluorescence, BSA, DTT (AID 1130).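 Further: composite of spot emission at 667 nm and signal to noise over triplicate slides.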 The note with it: PTK2 binding, 635 nm fluorescence, higher = more signal.
Experiment [4] concerns Fibrinogen (Alexa647-labelled). The experiment is described as follows: fibrinogen binders on compound microarrays, profiling panel, artefact control for SMM control-protein annotation, biochemical, small-molecule microarray, 635/667 nm fluorescence (AID 1131).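 Further: z-score merges 667 nm fluorescence with per-spot signal-to-noise over triplicate slides.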 The conditions noted are these: fibrinogen-A647 binding fluorescence, higher = more signal.
The target of experiment [5] is Follistatin (Homo sapiens) (UniProt P19883). In words: follistatin binders on small-molecule microarrays, primary screen, biochemical, small-molecule microarray, 635/667 nm fluorescence (AID 1132). The conditions noted are these: FST binding, 635 nm fluorescence, higher = more signal.
The target in experiment [6] is Fibroblast growth factor 2 (Homo sapiens) (UniProt P09038). The experiment is described as follows: FGF2 binders on small-molecule microarrays, primary screen, biochemical, small-molecule microarray, 635/667 nm fluorescence (AID 1133). The conditions noted are these: small-molecule microarray binding, FGF2, fluorescence 635/667; higher = more signal.
Experiment [7] is described as follows: mitochondrial membrane potential change in A549 cells, profiling panel, cell-based, JC-1 fluorescence, basal, 24 h, 100 nL (AID 1138).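 Further: A549 lung adenocarcinoma cells under basal conditions with no added stimulus; test concentration not given here.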 The note with it: higher = more signal.
Experiment [8] deals with Lefty1. The experiment is described as follows: Lefty1 binders on small-molecule microarrays, primary screen, biochemical, small-molecule microarray, 635/667 nm fluorescence (AID 1139). The conditions noted are these: small-molecule microarray binding, fluorescence 635/667; higher = more signal.
Experiment [9] deals with wheat germ agglutinin (Triticum aestivum), Alexa647-labelled. In words: wheat germ agglutinin binders on compound microarrays, profiling panel, artefact control for SMM control-protein annotation, biochemical, small-molecule microarray, 635/667 nm fluorescence (AID 1140).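 Further: score merges 667 nm feature emission with signal to noise over triplicate slides.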 The note with it: WGA-A647 binding, 635 nm fluorescence, higher = more signal.
Experiment [10] concerns the target Luciferin 4-monooxygenase (Photinus pyralis) (UniProt P08659). The experiment is described as follows: firefly luciferase enzyme inhibitors, primary screen, biochemical, luminescence, purified enzyme, 2006 set (AID 1141).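 Further: cell-free assay with purified firefly luciferase at 100 ng per well in PBS; test concentration not given here.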 The conditions noted are these: SteadyGlo luminescence, 30 min, higher = more signal, called active from +8 up or from −8 down.

SMILES strings stand for the structures. Activity calls are given as the source filed them.

Chain of Follistatin (Homo sapiens) (P19883 whole entry, looked up): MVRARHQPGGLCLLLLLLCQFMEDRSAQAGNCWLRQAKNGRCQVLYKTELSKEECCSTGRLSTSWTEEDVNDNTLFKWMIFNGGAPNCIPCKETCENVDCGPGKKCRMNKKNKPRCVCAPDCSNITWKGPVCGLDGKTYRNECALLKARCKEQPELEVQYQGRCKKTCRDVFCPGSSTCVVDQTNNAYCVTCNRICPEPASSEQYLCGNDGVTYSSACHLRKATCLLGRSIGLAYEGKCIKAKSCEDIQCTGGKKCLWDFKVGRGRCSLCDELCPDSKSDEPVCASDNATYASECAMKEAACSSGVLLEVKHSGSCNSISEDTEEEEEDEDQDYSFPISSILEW
Chain of Luciferin 4-monooxygenase (Photinus pyralis) (P08659 whole entry, looked up): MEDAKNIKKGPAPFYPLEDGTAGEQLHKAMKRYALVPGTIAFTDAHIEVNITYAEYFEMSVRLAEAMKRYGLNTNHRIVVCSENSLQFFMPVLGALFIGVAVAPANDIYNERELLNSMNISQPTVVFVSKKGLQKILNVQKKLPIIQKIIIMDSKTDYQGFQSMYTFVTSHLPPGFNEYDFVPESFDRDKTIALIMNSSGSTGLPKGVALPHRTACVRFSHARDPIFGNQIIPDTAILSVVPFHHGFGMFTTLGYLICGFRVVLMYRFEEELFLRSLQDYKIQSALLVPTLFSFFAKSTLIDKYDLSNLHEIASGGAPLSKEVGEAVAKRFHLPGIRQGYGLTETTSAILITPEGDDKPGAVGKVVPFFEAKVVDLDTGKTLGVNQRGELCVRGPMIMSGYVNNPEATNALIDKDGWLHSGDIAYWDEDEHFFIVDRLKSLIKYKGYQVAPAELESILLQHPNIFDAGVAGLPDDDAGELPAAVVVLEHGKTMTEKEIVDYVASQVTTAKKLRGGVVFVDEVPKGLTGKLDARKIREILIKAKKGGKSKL
Chain of Fibroblast growth factor 2 (Homo sapiens) (P09038 whole entry, looked up): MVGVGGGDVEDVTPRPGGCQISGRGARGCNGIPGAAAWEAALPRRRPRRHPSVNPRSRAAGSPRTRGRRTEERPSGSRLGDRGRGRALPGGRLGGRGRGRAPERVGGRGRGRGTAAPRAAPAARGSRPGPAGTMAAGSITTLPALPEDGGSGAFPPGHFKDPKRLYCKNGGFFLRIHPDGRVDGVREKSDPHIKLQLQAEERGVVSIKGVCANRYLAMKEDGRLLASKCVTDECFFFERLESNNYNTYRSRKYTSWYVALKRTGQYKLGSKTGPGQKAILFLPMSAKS
Chain of Focal adhesion kinase 1 (Homo sapiens) (Q05397 whole entry, looked up): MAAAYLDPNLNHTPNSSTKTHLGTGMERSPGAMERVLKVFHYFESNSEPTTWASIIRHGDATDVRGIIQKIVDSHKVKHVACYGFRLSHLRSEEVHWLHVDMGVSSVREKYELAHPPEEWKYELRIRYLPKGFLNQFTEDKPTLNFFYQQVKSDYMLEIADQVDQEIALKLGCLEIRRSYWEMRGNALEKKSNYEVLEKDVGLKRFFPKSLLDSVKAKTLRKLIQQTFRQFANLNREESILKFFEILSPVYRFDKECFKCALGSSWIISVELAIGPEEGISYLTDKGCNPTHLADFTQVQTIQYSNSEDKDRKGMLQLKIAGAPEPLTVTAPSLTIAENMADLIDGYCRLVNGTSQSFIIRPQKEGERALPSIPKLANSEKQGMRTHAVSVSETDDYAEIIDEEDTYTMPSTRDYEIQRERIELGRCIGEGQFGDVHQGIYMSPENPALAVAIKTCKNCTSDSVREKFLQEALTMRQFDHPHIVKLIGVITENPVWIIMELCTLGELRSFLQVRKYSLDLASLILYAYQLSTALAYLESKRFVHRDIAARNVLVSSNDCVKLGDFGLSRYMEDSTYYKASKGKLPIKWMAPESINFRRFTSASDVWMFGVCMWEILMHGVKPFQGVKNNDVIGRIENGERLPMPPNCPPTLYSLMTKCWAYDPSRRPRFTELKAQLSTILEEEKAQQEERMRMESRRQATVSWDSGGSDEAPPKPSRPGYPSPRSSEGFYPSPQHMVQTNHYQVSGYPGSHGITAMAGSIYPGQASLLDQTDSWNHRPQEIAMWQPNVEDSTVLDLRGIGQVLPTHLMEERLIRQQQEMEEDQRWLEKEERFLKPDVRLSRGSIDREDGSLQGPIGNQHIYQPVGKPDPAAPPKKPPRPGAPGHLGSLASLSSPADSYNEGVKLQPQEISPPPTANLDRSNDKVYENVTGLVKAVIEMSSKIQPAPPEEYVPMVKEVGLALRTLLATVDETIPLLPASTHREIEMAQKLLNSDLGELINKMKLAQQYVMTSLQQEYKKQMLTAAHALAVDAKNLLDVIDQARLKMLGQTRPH

On to `COCCOC(=O)N1C(=O)[C@@]2(c3cc(C#CC4=CCCCC4)ccc31)[C@H](c1ccc(O)cc1)N1[C@H](c3ccccc3)[C@H](c3ccccc3)OC(=O)[C@H]1[C@@H]2C(=O)N1CCc2cc(OC)c(OC)cc2C1`, for which the composite z-score was determined as 1.38 in experiment [1]; 1.19 in [2]; 0.567 in experiment [3]; 0.789 in experiment [4]; 0.427 in [5]; 0.423 in [6]. Also, the composite z-score in experiment [8] was determined as 0.0605; in [9], 0.726. Moreover, the z-score is 0.273 in experiment [7] and 0.0369 (inactive) in [10].
As for `C=C[C@H](OC)[C@@H](O)c1ccc(OC)c(O)c1`, the composite z-score in experiment [1] is -0.495; in experiment [2], -1.4; in experiment [3] it was -0.833; in experiment [4] it was -1.99; in experiment [5] it was -0.857; in experiment [6], 0.598. For the same compound, the composite z-score was -1.82 in experiment [8] and -0.609 in experiment [9]. For the same compound, the z-score is 0.793 in experiment [7] and -1.1 (inactive) in experiment [10].
On to `O=C(c1ccccc1)N1Cc2ccccc2C[C@@]2(N=C(c3ccc(OCCCO)cc3)O[C@H]2c2ccccc2)C1=O`, for which the composite z-score in experiment [1] is 1.89; in experiment [2] it was 1.21; in experiment [3], 1.18; in [4], 0.826; in experiment [5], 1.44; in [6] it was 1.44. The composite z-score in experiment [8] is 0.984; in [9], -0.17. Moreover, the z-score in experiment [7] is -1.85; in experiment [10], -1.29 (inactive).
In the case of `CO[C@H]1O[C@H](CO)[C@@H](OC(=O)CCc2ccccc2)[C@@H]2OC(=O)[C@@H](Cc3ccc4ccccc4c3)C/C=C/C[C@H](Cc3ccc4ccccc4c3)C(=O)O[C@@H]12`, the composite z-score in experiment [1] was 0.0781; in [2], 0.0444; in experiment [3], 0.138; in experiment [4], -0.142; in experiment [5], -0.564; in [6], -0.512. The composite z-score in experiment [8] is -0.346; in [9], -0.228. Also, the z-score in experiment [7] was 1.98; in experiment [10], -0.958 (inactive).
With `COCCCNC(=O)[C@]1(Cc2ccccc2CN=[N+]=[N-])N=C(c2ccc(OCCCO)cc2)O[C@@H]1c1ccccc1N=[N+]=[N-]`, the composite z-score in experiment [1] turned out to be 2.6; in [2], 1.2; in experiment [3] it was 0.641; in experiment [4], 0.927; in experiment [5], 0.564; in [6], 0.854. In addition, the composite z-score in [8] was -0.108; in [9], 1.2. Moreover, the z-score in experiment [7] was 0.398; in experiment [10] it was -6.03 (inactive).
Regarding `C=CCNC(=O)[C@H]1[C@@H]2C(=O)O[C@@H](c3ccccc3)[C@@H](c3ccccc3)N2[C@@H](c2ccc(O)cc2)[C@]12C(=O)Nc1ccccc12`, the composite z-score in [1] was 0.809; in experiment [2], 0.642; in experiment [3], -0.176; in [4], 0.13; in experiment [5], 0.719; in [6], 0.757. The composite z-score in [8] is -0.319; in [9], -0.496. Besides, the results for the z-score in experiment [7] and in experiment [10] were 0.914 and -1.57 (inactive), respectively.
With `CC[C@@H](O[Si](C#C[Si](C(C)C)(C(C)C)C(C)C)(C(C)C)C(C)C)c1cn(Cc2cccc(Cl)c2)nn1`, the composite z-score in experiment [1] came out at 0.448; in experiment [2], 0.79; in [3], 0.357; in experiment [4], 0.377; in experiment [5], 0.371; in experiment [6], 0.46. Also, the composite z-score in [8] was 0.809; in [9] it was 0.23. The results for the z-score in [7] and in [10] were -0.153 and 0.433 (inactive), respectively.
With `COC(=O)C(CC#Cc1ccc2c(c1)[C@]1(C(=O)N2)[C@H](c2ccc(OCCO)cc2)N2[C@H](c3ccccc3)[C@H](c3ccccc3)OC(=O)[C@H]2[C@@H]1C(N)=O)C(=O)OC`, the composite z-score in experiment [1] was 2.32; in experiment [2], 1.21; in experiment [3], 0.307; in [4], 0.858; in experiment [5], 0.0592; in [6] it was -0.379. Further, the composite z-score was -0.269 in experiment [8] and 0.397 in [9]. The results for the z-score in experiment [7] and in [10] were -0.616 and -1.38 (inactive), respectively.
Consider `C[C@]12C(=O)N(CCO)[C@@H]3C(=O)N(c4ccc(Cl)cc4)CC=CC31O[C@@H]1/C=C\CCCOC(=O)C12` (stereo not given in full), for which the composite z-score is -0.415 in experiment [1]; -0.639 in experiment [2]; -0.422 in experiment [3]; -0.333 in experiment [4]; -0.178 in experiment [5]; -0.711 in [6]. Moreover, the composite z-score in experiment [8] was -0.185; in experiment [9], -0.839. Moreover, the z-score in experiment [7] is -0.574; in [10] it was -0.0708 (inactive).
Consider `COc1c(C)cc(-c2cc3c(c(CCc4ccccc4)n2)[Si](C(C)C)(C(C)C)O[C@H]3c2ccccc2)cc1C`, for which the composite z-score was -0.439 in [1]; -0.425 in experiment [2]; -0.191 in [3]; -0.543 in experiment [4]; 0.029 in experiment [5]; -0.278 in experiment [6]. Also, the figures for the composite z-score in experiment [8] and in experiment [9] were 0.268 and 0.183, respectively. Further, the z-score is 0.386 in experiment [7] and -0.183 (inactive) in experiment [10].
For `CCCCCCc1nc(-c2ccc(OC)nc2)c(C)c2c1[Si](C(C)C)(C(C)C)OC2`, the composite z-score is 0.975 in experiment [1]; -0.461 in [2]; 0.0484 in [3]; -0.52 in experiment [4]; 0.553 in experiment [5]; 0.0695 in experiment [6]. Also, the composite z-score in [8] was 0.524; in experiment [9], -0.491. Further, the values for the z-score in experiment [7] and in experiment [10] were -0.498 and 0.146 (inactive), respectively.
As for `C=CCNC(=O)[C@@H]1[C@H]2C(=O)O[C@H](c3ccccc3)[C@H](c3ccccc3)N2[C@H](c2ccc(OCCO)cc2)[C@@]12C(=O)Nc1ccc(C#CCNC(N)=O)cc12`, the composite z-score in experiment [1] is 0.156; in experiment [2], -0.0352; in experiment [3], 0.0378; in [4], 0.75; in experiment [5] it was 0.593; in [6] it was -0.187. The composite z-score in [8] is -0.0354; in [9] it was 0.671. Besides, the figures for the z-score in [7] and in [10] were -0.844 and -0.851 (inactive), respectively.
As for `COC(=O)C(CC#Cc1ccc2c(c1)[C@]1(C(=O)N2)[C@H](C(=O)N2CCN(c3ncccn3)CC2)[C@H]2C(=O)O[C@H](c3ccccc3)[C@H](c3ccccc3)N2[C@@H]1c1ccc(O)cc1)C(=O)OC`, the composite z-score was found to be 1.19 in experiment [1]; 1.25 in experiment [2]; 0.904 in experiment [3]; 0.951 in experiment [4]; 1.43 in experiment [5]; 1.57 in [6]. Also, the results for the composite z-score in experiment [8] and in [9] were 1.03 and 1.36, respectively. Also, the z-score is -0.877 in experiment [7] and -0.178 (inactive) in experiment [10].
`CO[C@H]1O[C@H](CO)[C@@H](OC(=O)Nc2ccccc2)[C@@H]2OC(=O)[C@@H](Cc3ccccc3)C/C=C/C[C@H](Cc3ccccc3)C(=O)O[C@@H]12`: the composite z-score in experiment [1] worked out at 2.4; in experiment [2] it was 0.426; in [3], 0.348; in experiment [4], 0.0766; in [5], 0.661; in [6], 0.0861. Moreover, the composite z-score in experiment [8] came out at 0.449; in experiment [9], 0.95. The z-score in experiment [7] is -0.282; in experiment [10], -0.283 (inactive).

Values taken from PubChem BioAssay.
